Rows were chosen to be rich in hits. Some 4.2% of all compounds tested hit in one or more screens of this group.
D1 antagonist = Antagonist of Human D 1 Dopamine Receptor: qHTS; D(1A) dopamine receptor (Homo sapiens), P21728; HEK293 TREx D1 cells, calcium flux, dopamine EC80; stronger effect = lower value; activity change, negative = inhibition, % at 10 µM; hit rate 3.2% among 360,000; AID 504652, 2011; in the data active = activity change below about -30%
Target sequence (P21728 whole entry, looked up): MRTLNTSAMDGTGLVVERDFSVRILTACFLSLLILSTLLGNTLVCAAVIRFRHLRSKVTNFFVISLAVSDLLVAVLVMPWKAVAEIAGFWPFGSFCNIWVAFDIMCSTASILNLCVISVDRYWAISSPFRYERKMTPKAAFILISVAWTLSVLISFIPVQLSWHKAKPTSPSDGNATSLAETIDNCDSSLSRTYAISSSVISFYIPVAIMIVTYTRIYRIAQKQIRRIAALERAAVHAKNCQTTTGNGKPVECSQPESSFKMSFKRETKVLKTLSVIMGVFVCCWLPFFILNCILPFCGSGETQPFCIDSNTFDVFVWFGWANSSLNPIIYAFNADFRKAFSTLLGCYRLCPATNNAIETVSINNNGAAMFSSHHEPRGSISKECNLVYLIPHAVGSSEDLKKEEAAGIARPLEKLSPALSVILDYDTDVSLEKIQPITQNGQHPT
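After overnight tetracycline induction at 30 C, force-coupled D1 HEK293 cells took up a no-wash calcium dye at room temperature. Compounds were added and monitored 180 s, and the response to EC80 dopamine was then recorded.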
D1 PAM = Potentiators of Human D1 Dopamine Receptor: qHTS. potentiation, % at 10 µM. hit rate 0.036% among 360,000. HEK293 TREx D1 cells, calcium flux, dopamine EC20 potentiation. D(1A) dopamine receptor (Homo sapiens), P21728; in the data active = potentiation above about 30%
TRPV1 PAM = HTS Assay for Compounds that Act as Potentiators of the Vanilloid Receptor 1. hit rate 0.02% among 320,000. Transient receptor potential cation channel subfamily V member 1 (Homo sapiens), Q8NER1. potentiation, % at 8.33 µM. TRPV1-expressing cells, Fluo-8 calcium influx, capsaicin EC20 potentiation. AID 540277, 2011; in the data active = potentiation above about 80%; inconclusive = between about 30% and that limit
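Cells expressing TRPV1 were dye-loaded with Fluo-8 and read kinetically: 10 s baseline, 3 min after compound (agonist portion), then 2 min after EC20 capsaicin (allosteric enhancer portion). Calcium-bound dye fluorescence at 480/520 nm.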
TRPV1 ag = HTS Assay for Compounds that Act as Agonists of the Vanilloid Receptor 1 | TRPV1-expressing cells, Fluo-8 calcium influx, agonist mode | activation, % at 8.33 µM | hit rate 0.19% among 320,000; in the data active = activation above about 80%; inconclusive = between about 30% and that limit
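Fluo-8 calcium influx in TRPV1-expressing cells, kinetic read (ex 480/em 520 nm). Compound added and read 3 min for agonist activity, followed by capsaicin at EC20 final and 2 min further read for enhancement.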
D1 ag = Allosteric Agonists of the Human D1 Dopamine Receptor: qHTS; D(1A) dopamine receptor (Homo sapiens), P21728; hit rate 1% among 360,000; HEK293 T-REx D1 cells, calcium flux, agonist mode; activation, % at 2 µM; AID 504660, 2011; in the data active = activation above about 30%
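Agonism was scored from calcium flux recorded over 180 s (1 read/s) after pintool compound addition, following a 10-cycle baseline. Cells were inducible force-coupled HEK293 TREx D1, plated overnight at 30 C and loaded with no-wash calcium dye.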
Each line names hits and unclear results; the compound was inactive in the other large screens; ! = not confirmed by another sample.

CN1C(=O)C(C)(C)c2cc(S(=O)(=O)N3CCCCCC3)ccc21	none
Cc1ccc(C)c(-n2cc(CNCCCn3cccn3)c(-c3ccccc3)n2)c1	D1 ag 40
COC(=O)c1ccccc1NC(=O)Cn1c(=O)n(-c2cccc(OC)c2)c(=O)c2c(C)c(C(=O)N(C)C)sc21	D1 antagonist -35.0 (no result: TRPV1 PAM, TRPV1 ag)
Oc1ccc(COC2CCN(Cc3ccccc3)C2)c2cccnc12 (stereo not given)	none (no result: TRPV1 PAM, TRPV1 ag)
Cc1ccc(Oc2ccccc2NC(=O)CSCC(=O)Nc2cc(C)on2)cc1	none
CC1CC(C)CN(C(=O)COC(=O)c2ccc3ccccc3n2)C1 (stereo not given)	D1 antagonist -37.4
CCOC(=O)CSc1nc2cc3c(cc2c(=O)n1Cc1ccc(C(=O)NCCc2ccc(OC)c(OC)c2)cc1)OCO3	none (no result: TRPV1 PAM, TRPV1 ag)
CCCCNC(=O)COC(=O)c1cc(Br)ccc1Cl	D1 antagonist -31
O=C(O)C1C2CCC(O2)C1C(=O)NCc1ccc(Cl)cc1 (stereo not given)	D1 antagonist -37
O=C(CCCCCN1C(=O)c2cccc3cccc(c23)C1=O)NC1CCS(=O)(=O)C1 (stereo not given)	D1 antagonist -31
Cc1cccc2nc(-c3cccnc3)c(Nc3ccc(C(C)C)cc3)n12	none (no result: TRPV1 PAM, TRPV1 ag)
Cc1nc(NCCc2ccccc2)c2nnn(Cc3ccccc3Cl)c2n1	none
Cc1ccc(NC(=S)NC2CCN(Cc3ccccc3)CC2)cc1	D1 antagonist -64
CCCOc1ccc(-c2nonc2NC(=O)c2cc(OC)c(OC)c(OC)c2)cc1OCCC	D1 ag 38 (no result: TRPV1 PAM, TRPV1 ag)
CCn1c(NCc2cccc(Cl)c2)nc2ccccc21	none (no result: TRPV1 PAM, TRPV1 ag)
C#CCOCCOCCOCCNc1nc(N2CCN(C(=O)CCCCCCCCCCNC(=O)[C@H]([C@@H](C)CC)n3cc(CCCCCN)nn3)CC2)nc(N2CCN(C(=O)CCCCCCCCCCNC(=O)[C@H](CO)n3cc(CCCCCN)nn3)CC2)n1	D1 ag 50
CN1C(=O)/C(=C/c2cccc(Cl)c2)Sc2ccc(C(=O)NCc3cccnc3)cc21	D1 antagonist -40, TRPV1 PAM 82
COc1ccc(CCN(C)CCC(=O)Nc2cccc(C)c2)cc1OC	D1 antagonist -32.6
CCOc1cc(NC(=S)Nc2ccc(Cl)cc2)c(OCC)cc1NC(C)=O	D1 antagonist -40
CC(=O)c1cccc(CN(C)CC2CCCN(CCc3ccccc3C)C2)c1 (stereo not given)	D1 antagonist -65.6
Cc1ccc(-c2c(C#N)c(N)nc3c2CCCCC3)o1	D1 antagonist -48
O=C(Nc1ccc(F)cc1)Nc1csc2c1CCCC2	D1 antagonist -32.4 (no result: TRPV1 PAM, TRPV1 ag)
Cc1ccc2[nH]c3c(N4CCc5ccccc5C4)ncnc3c2c1	D1 antagonist -61, TRPV1 ag inconclusive
Nc1cc(-c2ccccc2)c[nH]c1=O	none (no result: TRPV1 PAM, TRPV1 ag)
COc1ccc(F)cc1C(=O)C1CCCN(Cc2c[nH]c3ccccc23)C1 (stereo not given)	D1 antagonist -43, D1 ag 47
COc1cc2c(=O)n(CCC(=O)NCC3CCCO3)c(=O)n(CC(=O)c3ccc(Cl)cc3)c2cc1OC (stereo not given)	D1 antagonist -30
COc1ccc(OC)c(CNC(=O)c2ccc(NC(=O)c3nsc4ccccc34)cc2)c1	none (no result: TRPV1 PAM, TRPV1 ag)
COc1ccc(CCC(C)NCc2ccc(Cl)c(Cl)c2)cc1 (stereo not given)	D1 ag 32
COc1ccccc1N=CC=C1OC(C)(C)C(C)(C)O1	none
CCOc1ccc(-n2c(=O)c3c(C)c(C)sc3n(CC(=O)N3CCC(C)CC3)c2=O)cc1	none (no result: TRPV1 PAM, TRPV1 ag)
CCN(CC)CCNc1cc(C)c(C#N)c2nc3ccccc3n12	none
Cc1cc(NC(=O)CSCC(=O)Nc2ccccc2Oc2ccccc2)no1	D1 antagonist -37
CC(C)CCN(CC(=O)NC1CCCC1)C(=O)C(=O)Nc1ccc2c(c1)OCCO2	none
COc1ccc(C(=O)Nc2ccc3ncccc3c2)cc1	TRPV1 ag 90.7
O=C(CSc1ccccn1)N1CCCC(Nc2ccccc2)C1 (stereo not given)	TRPV1 ag inconclusive
O=C(NCC1CCN(Cc2ccc(F)cc2)CC1)c1cc2ccc3cccnc3c2[nH]1	none (no result: TRPV1 PAM, TRPV1 ag)
COc1ccc(CC(=O)Oc2ccc(C)cc2Br)cc1OC	D1 antagonist -32
O=C(c1ccc2c(c1)N(Cc1ccc(F)cc1)C(=O)c1ccccc1S2(=O)=O)N1CCCCC1	none (no result: TRPV1 PAM, TRPV1 ag)
C#CCOCCOCCOCCNc1nc(N2CCN(C(=O)CCCCCCCCCCNC(=O)[C@H]([C@@H](C)CC)n3cc(CCCCN=C(N)N)nn3)CC2)nc(N2CCN(C(=O)CCCCCCCCCCNC(=O)[C@H](CCCCN)n3cc(C)nn3)CC2)n1	none
CCOC(=O)CN=C1CC(C)(C)CC2=C1Sc1ncnc(N(C)C)c1N2	D1 antagonist -42.1
Cc1ccc(/C=C2\CCC3=C2OC(N)=C(C#N)C3c2ccc(C)cc2)cc1 (stereo not given)	D1 antagonist -57, TRPV1 PAM inconclusive, D1 ag 135
COc1cccc(/C(O)=C/c2nc3ccc(C(=O)NCCc4ccc(Cl)cc4)cc3[nH]c2=O)c1	none
CN(C)CCNC(=O)C1CCCNC1=O (stereo not given)	none
COC(=O)CC1C(=O)NCCN1C(=S)Nc1ccc(F)cc1 (stereo not given)	D1 antagonist -37
CC(C)[C@H](Nc1ccc(S(=O)(=O)N2CCOCC2)cc1[N+](=O)[O-])C(=O)OCC(N)=O	D1 antagonist -74
Cn1c2ccsc2c2cnn(Cc3ccccc3F)c(=O)c21	none (no result: TRPV1 PAM, TRPV1 ag)
CCOC(=O)C(Cc1ccccc1)NS(=O)(=O)c1ccc(NC(C)=O)cc1 (stereo not given)	D1 antagonist -31
COc1ccc(CNC(=O)C(C)c2ccc([N+](=O)[O-])cc2)cc1 (stereo not given)	TRPV1 ag 80
CCC(C)Sc1ccc([C@H]2N[C@@](CC(C)C)(C(=O)OC)[C@H]3C(=O)N(CC)C(=O)[C@@H]23)cc1 (stereo not given in full)	TRPV1 ag 87
CCCCNC(=O)COC(=O)c1cc(F)c(F)cc1Cl	none
CC(C)(C)c1ccc(C(=O)NCC(=O)OC(C(=O)Nc2cc(C(F)(F)F)ccc2Cl)c2ccccc2)cc1 (stereo not given)	none (no result: TRPV1 PAM, TRPV1 ag)
O=C(NCc1ccc(F)cc1)C(=O)NCC(c1ccc2c(c1)OCO2)N1CCOCC1 (stereo not given)	none (no result: TRPV1 PAM, TRPV1 ag)
CN(Cc1ccccc1Br)C(=O)CN1C(=O)NC2(CCCCCC2)C1=O	D1 antagonist -76
CCOc1ccccc1N/C(=N/c1nc(C)cc(C)n1)NC(=O)Nc1ccc(Cl)c(Cl)c1	none
CCN(CCN(C)C)C(=O)C1CCN(S(=O)(=O)c2c(C)noc2/C=C/c2ccccc2F)CC1	D1 antagonist -37
O=c1oc2c(CN3CCOCC3)c(O)ccc2c2c1CCC2	none
COc1cn(-c2ccccc2)nc1C(=O)Nc1ccc(C)cc1	D1 ag 33.9
CCn1c(O)c(/C=C/C=C/C=Nc2ccccc2)sc1=S	none
CCOC(=O)C(Cc1ccccc1)NC(=O)CCc1nnc2ccc(N3CCCC3)nn12 (stereo not given)	none
COc1ccc(-c2cc(-c3cccs3)c(C#N)c(SCC(=O)NCc3ccccc3OC)n2)cc1	D1 antagonist -36
Cc1ccc2occ(CC(=O)N(Cc3ccccc3Cl)C3CCS(=O)(=O)C3)c2c1 (stereo not given)	none (no result: TRPV1 PAM, TRPV1 ag)
O=C(COC(=O)c1n[nH]c2ccccc12)Nc1cccc(S(=O)(=O)N2CCOCC2)c1	D1 antagonist -31
